# According to PubChem BioAssay AID1159580 (chemical genetic matrix, 2015):
# Hit rate of the full screen: of about 5,500 compounds, about 2,000 (36%) were called active. Roughly 18% stayed inconclusive and do not appear here. This is one part of the list. A number with no mark means an inactive call. Cut-off read from the data, not from the text of the source: active = normalized growth mostly below about 0.91 (no sharp cut-off); inconclusive = no clear call, values can overlap the other calls; inactive = mostly above about 0.92.
# Test: chemical genetic growth profiling, strain panel (AID 1159580);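 note: tested at 20 µM; growth read once vehicle control cultures reached saturation at 30 °C; 1 = growth at the plate median or of vehicle wells; lower values mean less growth of the strain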
# Conditions: S. cerevisiae deletion strains, growth OD
smiles,measurement,setting,value
COc1ccc2oc3ccccc3c(=O)c2c1,normalized growth,"locus YAL021C, strain ccr4, hits give low values",0.948
same,normalized growth,"locus YAL026C, strain drs2, hits give low values",0.884 (active)
same,normalized growth,"locus YAL030W, strain snc1, hits give low values",0.926 (active)
same,normalized growth,"locus YBL061C, strain skt5, hits give low values",0.896 (active)
same,normalized growth,"locus YBR009C, strain hhf1, hits give low values",0.712 (active)
same,normalized growth,"locus YBR021W, strain FUR4, hits give low values",1.22 [resistant] (active)
same,normalized growth,"locus YBR023C, strain chs3, hits give low values",0.874 (active)
same,normalized growth,"locus YBR171W, strain sec66, hits give low values",0.886 (active)
same,normalized growth,"locus YBR229C, strain ROT2, hits give low values",0.885 (active)
same,normalized growth,"locus YBR231C, strain swc5, hits give low values",0.76 (active)
same,normalized growth,"locus YBR279W, strain paf1, hits give low values",0.883 (active)
same,normalized growth,"locus YCL011C, strain gbp2, hits give low values",0.899 (active)
same,normalized growth,"locus YCL016C, strain dcc1, hits give low values",0.842 (active)
same,normalized growth,"locus YCL029C, strain bik1, hits give low values",0.884 (active)
same,normalized growth,"locus YCL061C, strain MRC1, hits give low values",0.9 (active)
same,normalized growth,"locus YCL069W, strain vba3, hits give low values",0.922 (active)
same,normalized growth,"locus YCR088W, strain abp1, hits give low values",0.956
same,normalized growth,"locus YDL005C, strain med2, hits give low values",0.978
same,normalized growth,"locus YDL035C, strain GPR1, hits give low values",0.861
same,normalized growth,"locus YDL040C, strain nat1, hits give low values",0.935
same,normalized growth,"locus YDL074C, strain BRE1, hits give low values",0.762 (active)
same,normalized growth,"locus YDL101C, strain DUN1, hits give low values",0.76 (active)
same,normalized growth,"locus YDL134C, strain PPH21, hits give low values",0.791 (active)
same,normalized growth,"locus YDL185W, strain tfp1, hits give low values",0.809 (active)
same,normalized growth,"locus YDL192W, strain arf1, hits give low values",0.814 (active)
same,normalized growth,"locus YDR001C, strain nth1, hits give low values",0.944
same,normalized growth,"locus YDR069C, strain doa4, hits give low values",0.918
same,normalized growth,"locus YDR101C, strain arx1, hits give low values",0.88 (active)
same,normalized growth,"locus YDR137W, strain rgp1, hits give low values",0.556 (active)
same,normalized growth,"locus YDR150W, strain NUM1, hits give low values",0.904 (active)
same,normalized growth,"locus YDR159W, strain sac3, hits give low values",0.901
same,normalized growth,"locus YDR162C, strain NBP2, hits give low values",0.437 (active)
same,normalized growth,"locus YDR195W, strain ref2",1.28 [resistant] (active)
same,normalized growth,"locus YDR297W, strain sur2, hits give low values",0.935
same,normalized growth,"locus YDR318W, strain mcm21, hits give low values",0.862 (active)
same,normalized growth,"locus YDR334W, strain swr1, hits give low values",0.852 (active)
same,normalized growth,"locus YDR335W, strain msn5, hits give low values",0.874 (active)
same,normalized growth,"locus YDR388W, hits give low values",0.901 (active)
same,normalized growth,"locus YDR392W, strain spt3, hits give low values",0.35 (active)
same,normalized growth,"locus YDR502C, strain sam2, hits give low values",0.848 (active)
same,normalized growth,"locus YEL003W, strain gim4, hits give low values",0.819 (active)
same,normalized growth,"locus YEL037C, strain rad23, hits give low values",0.925
same,normalized growth,"locus YEL061C, strain CIN8 (second series), hits give low values",0.676 (active)
same,normalized growth,"locus YEL061C, strain CIN8, hits give low values",0.718 (active)
same,normalized growth,"locus YER015W, strain faa2, hits give low values",0.931
same,normalized growth,"locus YER016W, strain bim1, hits give low values",0.903 (active)
same,normalized growth,"locus YER110C, hits give low values",0.837 (active)
same,normalized growth,"locus YER111C, strain swi4, hits give low values",0.87 (active)
same,normalized growth,"locus YER155C, strain BEM2 (second series), hits give low values",0.249 (active)
same,normalized growth,"locus YER155C, strain BEM2, hits give low values",0.997
same,normalized growth,"locus YER167W, strain BCK2, hits give low values",0.918
same,normalized growth,"locus YFR010W, strain ubp6, hits give low values",0.904
same,normalized growth,"locus YGL078C, strain dbp3, hits give low values",0.9 (active)
same,normalized growth,"locus YGL086W, strain mad1, hits give low values",0.836 (active)
same,normalized growth,"locus YGL167C, strain pmr1, hits give low values",0.902 (active)
same,normalized growth,"locus YGL173C, strain kem1, hits give low values",0.882 (active)
same,normalized growth,"locus YGL227W, strain vid30, hits give low values",0.94
same,normalized growth,"locus YGL240W, strain doc1, hits give low values",0.785 (active)
same,normalized growth,"locus YGL248W, strain PDE1, hits give low values",0.836 (active)
same,normalized growth,"locus YGL253W, strain hxk2, hits give low values",0.74 (active)
same,normalized growth,"locus YGR135W, strain pre9, hits give low values",0.811 (active)
same,normalized growth,"locus YGR252W, strain gcn5, hits give low values",0.799
same,normalized growth,"locus YHR013C, strain ard1, hits give low values",0.631 (active)
same,normalized growth,"locus YHR027C, strain rpn1, hits give low values",0.939
same,normalized growth,"locus YHR030C, strain SLT2, hits give low values",0.656 (active)
same,normalized growth,"locus YHR079C, strain IRE1 (second series), hits give low values",0.902 (active)
same,normalized growth,"locus YHR094C, strain hxt1, hits give low values",0.912 (active)
same,normalized growth,"locus YHR129C, strain ARP1, hits give low values",0.897 (active)
same,normalized growth,"locus YHR142W, strain chs7, hits give low values",0.688 (active)
same,normalized growth,"locus YHR200W, strain rpn10, hits give low values",0.862 (active)
same,normalized growth,"locus YIL066C, strain RNR3, hits give low values",0.761 (active)
same,normalized growth,"locus YIL073C, strain SPO22, hits give low values",0.736
same,normalized growth,"locus YIL125W, strain kgd1, hits give low values",0.9 (active)
same,normalized growth,"locus YIR030C, strain dcg1, hits give low values",0.91 (active)
same,normalized growth,"locus YJL092W, strain hpr5, hits give low values",0.944
same,normalized growth,"locus YJL095W, strain BCK1 (second series), hits give low values",0.65 (active)
same,normalized growth,"locus YJL095W, strain BCK1, hits give low values",0.428 (active)
same,normalized growth,"locus YJL115W, strain asf1, hits give low values",0.948
same,normalized growth,"locus YJL129C, strain trk1, hits give low values",0.921
same,normalized growth,"locus YJL134W, strain LCB3, hits give low values",0.913 (active)
same,normalized growth,"locus YJL154C, strain vps35, hits give low values",0.947
same,normalized growth,"locus YJL164C, strain tpk1, hits give low values",0.844 (active)
same,normalized growth,"locus YJL166W, strain qcr8, hits give low values",0.756 (active)
same,normalized growth,"locus YJL168C, strain set2, hits give low values",0.903 (active)
same,normalized growth,"locus YJL187C, strain SWE1 (second series), hits give low values",0.828 (active)
